RORgamma inh: inhibitors of mouse ROR gamma transcriptional activity; P51450; Drosophila S2 Gal4-RORgamma UAS-luciferase reporter, 20 h; Potency, µM (top dose mostly 53.6 µM), without a hit: top-dose activity change, negative = inhibition, most hits filed as inhibitors; hit rate 5.4% among 310,000; also: potency is read from the fitted curve at half-maximal effect; nearly all actives have a fitted effect of over 60% in size
Target sequence (P51450 whole entry, looked up, the tested form may be a part): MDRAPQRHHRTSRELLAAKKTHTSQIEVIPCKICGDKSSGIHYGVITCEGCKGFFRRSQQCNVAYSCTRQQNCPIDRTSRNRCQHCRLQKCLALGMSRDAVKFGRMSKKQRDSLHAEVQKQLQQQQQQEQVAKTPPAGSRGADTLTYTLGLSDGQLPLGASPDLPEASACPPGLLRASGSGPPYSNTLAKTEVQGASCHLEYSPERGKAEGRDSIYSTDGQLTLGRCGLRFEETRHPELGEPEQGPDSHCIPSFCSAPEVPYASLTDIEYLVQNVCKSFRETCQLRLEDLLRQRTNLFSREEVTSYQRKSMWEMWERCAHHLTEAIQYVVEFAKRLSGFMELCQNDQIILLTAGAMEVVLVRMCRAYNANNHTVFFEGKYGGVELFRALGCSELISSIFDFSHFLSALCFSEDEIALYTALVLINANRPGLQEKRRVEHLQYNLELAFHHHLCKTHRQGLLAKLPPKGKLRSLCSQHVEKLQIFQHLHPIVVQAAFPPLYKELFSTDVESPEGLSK
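Stably transfected Drosophila Schneider cells are the test system, with ROR gamma fused to Gal4 and luciferase under UAS control; luminescence is read after 20 hr of 700 uM copper sulfate induction at ambient temperature.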
LDHA block: inhibitors of human lactate dehydrogenase A | purified LDHA, NADH/diaphorase-resazurin fluorescence; stronger effect = lower value | activity change, % (values are at about 110 or 230 µM) | hit rate 0.15% among 480,000 | AID 1347041; in the data active = activity change below about -30%; inconclusive = mostly about -25% to -30%;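 also: plate controls were DMSO wells for no effect and wells without enzyme for full effect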
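Enzyme activity of human lactate dehydrogenase 5 (2 nM; 0.06 mM NADH, 0.2 mM pyruvate, 5 min, RT) is measured via a resazurin/diaphorase fluorescence readout of residual NADH.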
DT40 TDP1 no CPT: qHTS for Inhibitors of human tyrosyl-DNA phosphodiesterase 1 (TDP1): qHTS in cells in absence of CPT; hit rate 15% among 420,000; Potency, µM (series often up to 46.2 µM), for the others: top-dose activity change, negative = growth inhibition, usual class: inhibitors; DT40 Tdp1-/- hTDP1 cells, no CPT, ATP luminescence, 48 h; AID 686978, 2013; also: potency is read from the fitted curve at half-maximal effect; nearly all actives have a fitted effect of over 55% in size
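Chicken DT40 Tdp1-/- cells stably complemented with human TDP1 were seeded at 400 cells/well with DMSO in place of 20 nM camptothecin. After compound pinning, cells grew at least 48 hr at 37 °C; viability read by CellTiter-Glo luminescence.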
TDP1 cell CPT: DT40-hTDP1 cell growth loss with CPT. chicken DT40 Tdp1-/-;hTDP1 cells + 20 nM CPT, ATP luminescence, 48 h. Potency, µM (doses to about 46.2 µM), inactives show top-dose activity change, negative = growth inhibition, actives largely listed as inhibitors. hit rate 12% among 420,000; also: potency is read from the fitted curve at half-maximal effect; nearly all actives have a fitted effect of over 55% in size
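Chicken DT40 Tdp1-/- cells complemented with human TDP1, 400 cells/well, exposed to compounds plus 20 nM camptothecin for at least 48 h at 37 C; viability read as ATP content by CellTiter-Glo luminescence.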
Gal4-VP16 FLuc: inhibits Gal4-VP16 luciferase reporter, ROR gamma counter-screen; Drosophila S2 Gal4-VP16 UAS-luciferase, luminescence, 20 h; Potency, µM (top dose mostly 53.6 µM), inactives show at the highest dose activity, negative = inhibition, usual class: inhibitors; AID 2546; hit rate 3.5% among 310,000;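 also: Gal4-VP16 expression switched on by copper sulfate through the metallothionein promoter; potency is read from the fitted curve at half-maximal effect; nearly all actives have a fitted effect of over 50% in size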
IL1B secr inh: inhibitors of inflammasome signaling (IL-1 beta secretion); THP-1 LPS/ATP IL-1B secretion, AlphaLISA, 16 h; stronger effect = lower value; hit rate 4.7% among 360,000; activity change, % at 57.5 µM; in the data active = activity change below about -50%; inconclusive = mostly about -30% to -49%
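Secreted IL-1B measured by AlphaLISA bead assay after 16 h compound exposure of THP-1 cells; compounds (final up to 57.5 uM) added 1 h before LPS (250 ng/mL) and ATP (1.25 mM) stimulation; lower signal means less secretion.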
* = called active by the depositor; u = inconclusive; x = no result shown; [ ] = dose if it differs, or a comment. A selection: hits, their analogues and other compounds. The true share with any hit is near 18%. Unless noted, calls follow the shape of the dose curve; as a rule, active = well fitted curve in the direction sought with a large enough effect; inconclusive = small, poorly fitted or top-dose-only effect, or another doubt; inactive = no such curve, though single readings can be large; an effect the other way counts as inactive or inconclusive. Unless noted, % is scaled to controls: 0 for no effect and ±100 for the full control effect.

SMILES	RORgamma inh	LDHA block	DT40 TDP1 no CPT	TDP1 cell CPT	Gal4-VP16 FLuc	IL1B secr inh
CCCn1cc(S(=O)(=O)c2ccccc2)c(=O)c2cc(CC)ccc21	22%	-6	5%	6%	6%	-50*
Cc1cc(=S)nc(-c2ccccn2)[nH]1	0.79µM*	-4	4.6µM*	3.3µM*	u	0
Cc1ccc(C)c(C(C)NC(=S)NC2CCCCC2)c1 (stereo unspecified)	2.5µM*	-3	u	26µM*	5.6µM*	31
CCC(Sc1nc2ccccc2c(=O)n1CCc1ccc(OC)c(OC)c1)C(=O)N(CC)CC (stereo unspecified)	x	7	6.5µM*	6.5µM*	x	x
CC[C@]12c3[nH]c4cc(CCC(=O)N(C)C)ccc4c3CCN1C(=O)[C@@H](CC(=O)NC/C=C(\C)CCC=C(C)C)C[C@@H]2C(=O)N1CCN(C(=O)c2ccco2)CC1	x	-11	5.8µM*	10µM*	x	0
CCOc1ccccc1CNC(=O)c1cn(-c2ccc(OC)cc2)c(=O)c2ccccc12	x	1	u	u	x	x
Cc1ccc(S(=O)(=O)N2CCOCC2)cc1C(=O)NC(=S)N1CC(C)CC(C)C1 (stereo unspecified)	1.6µM*	0	8%	-22%	5µM*	-12
CCOc1cc(CNCCSc2nnnn2-c2ccccc2)ccc1OC	x	-2	10µM*	12µM*	x	x
CCOc1ccc(-c2nc(CSCC(=O)NC3CCN(Cc4ccccc4)CC3)c(C)o2)cc1	x	1	u	23µM*	x	-21
Cc1ccc(NC(=O)c2noc3c2CC(C(C)(C)C)CC3)cc1 (stereo unspecified)	18%	-4	23µM*	u	3%	-27
CCc1cc(C(=O)c2ccccc2)c(N)s1	-18%	0	u	26µM*	5%	-9
CC1CCN(C(=O)C2CCCN(S(=O)(=O)c3ccc4c(c3)CC(C)N4C(=O)C3CC3)C2)CC1 (stereo unspecified)	4%	-3	u	u	-4%	15
O=C(CCC1N=C2c3ccccc3N=C(SCc3ccc(F)cc3)N2C1=O)NCc1ccc(F)cc1 (stereo unspecified)	x	-4	u	u	x	x
CCCCCCn1c(N2CCN(c3cccc(Cl)c3)CC2)nc2c1c(=O)[nH]c(=O)n2C	26%	-2	23µM*	u	8%	u
COc1ccc(CNS(=O)(=O)c2ccc(-c3cc(C(F)(F)F)on3)s2)cc1OC	x	-7	5.2µM*	9.2µM*	x	x
O=C(NNC(=S)Nc1ccccc1)C(c1ccccc1)c1ccccc1	x	-2	x	x	x	x
S=C(NCc1cccnc1)NC1CC1	x	11	x	x	x	x
Cc1cc(Nc2ccc(F)cc2F)n2nc(C)nc2n1	-6%	-6	-7%	3%	-12%	16
COc1ccc(N2CCN(Cc3cc4c(cc3Br)OCCO4)CC2)cc1	1%	8	u	u	4%	-68*
CCOC(=O)c1cnc2ccccc2c1N(C)CC(=O)N(C)C	x	-5	x	x	x	x
C=CCn1c(N2CCN(Cc3cccc(Cl)c3)CC2)nc2c1c(=O)[nH]c(=O)n2C	x	7	x	x	x	x
CCOC(=O)C1CCCN(C(=O)c2ccccc2NC(=O)c2nsc3ccccc23)C1 (stereo unspecified)	x	3	u	16µM*	x	x
CCC(C)[C@H](NC(=O)NCCc1ccc(Cl)cc1)C(=O)O (stereo partly specified)	x	-4	x	x	x	x
O=C(CCn1cnc2onc(-c3ccc(F)cc3)c2c1=O)N1CCN(c2ccccc2F)CC1	x	-3	u	u	x	x
COCCn1c(SC(C)C(=O)c2ccc(OC(F)F)cc2)nnc1-c1ccccc1 (stereo unspecified)	x	-2	x	x	x	x
SMILES	RORgamma inh	LDHA block	DT40 TDP1 no CPT	TDP1 cell CPT	Gal4-VP16 FLuc	IL1B secr inh
Cc1cccc(CC(=O)Nc2ccc3nc(N4CCC(C)CC4)cc(C)c3c2)c1	x	1	15µM*	21µM*	x	x
COc1ccc2c(-c3ccccc3)cc(SCC(=O)N3CCOC(C)C3)nc2c1 (stereo unspecified)	x	1	x	x	x	x
N#Cc1c(-c2ccco2)nc(SCC(=O)Nc2cccc(Cl)c2)[nH]c1=O	1%	-12	2%	-1%	2%	-13
COc1cccc(N2CCN(C(=O)Cn3cnc4onc(-c5ccc(F)cc5)c4c3=O)CC2)c1	x	3	21µM*	23µM*	x	x
O=C(COC(=O)c1ccccc1[N+](=O)[O-])c1ccc(F)cc1	x	3	x	x	x	x
CCn1c(=N)c(C(=O)NC)cc2c(=O)n3cccc(C)c3nc21	-22%	-7	16µM*	u	-3%	-21
CC1(C)CC[C@]2(C(=O)O)CC[C@]3(C)C(=CCC4[C@@]5(C)CC[C@H](O)C(C)(C)[C@@H]5CC[C@]43C)C2C1 (stereo partly specified)	-20%	x	-9%	-2%	0%	x
CC(C)N1CCC(N2CCN(Cc3ccc(-c4ccc(Cl)cc4)o3)CC2CCO)CC1 (stereo unspecified)	-13%	-4	18µM*	u	-7%	-69*
COc1ccc(OC)c(NS(=O)(=O)c2cc(-c3cnc(C)o3)ccc2C)c1	x	-1	x	x	x	x
CC(=O)C1=C(O)C(=O)N(c2cc(C(C)(C)C)on2)C1c1ccc(C(C)C)cc1 (stereo unspecified)	2%[10 µM]	4	26µM*	u	7%	8
COc1cc(OC)c(-n2cc(-c3ccc(OC)c(OC)c3)[nH]c2=S)cc1Cl	7.9µM*	4	-6%	-12%	16µM*	u
Cc1cc(N2CCOCC2)nc2ccc(NC(=O)CCC(=O)N3CCN(c4ccccc4F)CC3)cc12	u	1	15µM*	u	2%	7
Cc1cccc(N2CN(Cc3ccco3)CNC2=S)c1C	7.1µM*	0	9%	-2%	11µM*	-1
COc1ccccc1N1CCN(C(=O)c2nn(C)c3c2CS(=O)(=O)c2ccccc2-3)CC1	-1%	-2	u	u	3%	2
COc1ccccc1N1CCN(C(=O)c2sc3nc4n(c(=O)c3c2C)CCC4)CC1	3%	-2	7%	1%	-1%	-3
COc1ccc(C(=O)C(C)OC(=O)c2cccc(S(=O)(=O)Nc3cc(Cl)c(OC)cc3OC)c2)cc1 (stereo unspecified)	u	-2	21µM*	23µM*	-17%	-6
CC1CCCN(c2ccc(C(=O)Nc3nnc(C4CC4)s3)cc2[N+](=O)[O-])C1 (stereo unspecified)	13µM*	-11	-1%	4%	u	-10
CCc1ccccc1Nc1nn2c(=O)c3ccc(C(=O)NCc4cccs4)cc3nc2s1	x	-9	21µM*	u	x	x
Cc1cccc(OCC(=O)Nc2ccc(N3CCN(C(=O)c4ccco4)CC3)cc2)c1	32%	-2	21µM*	18µM*	-24%	-54*
COC(=O)[C@H](CC(C)C)NC(=O)N1CCc2[nH]cnc2C1c1ccc(OC)cc1F (stereo partly specified)	x	-8	x	x	x	x
Cc1ccc(Nc2nc(NCc3ccco3)nc3c2cnn3-c2ccccc2)cc1C	x	4	x	x	x	x
O=[N+]([O-])c1cc(Cl)cc(C2=NCCN2)c1	-35%	8	u	18µM*	-3%	6
CC(=O)Oc1cc2c(=O)c3ccccc3sc2cc1C	x	3	x	x	x	x
CC1OC23CCCCC2C(C#N)(C(=N)O3)C1(C#N)C#N (stereo unspecified)	-3%	-1	u	u	2%	u
Cc1oc2cc(OCC(=O)N[C@H](C)C(=O)O)ccc2c(=O)c1-c1ccc(Cl)cc1	x	37	x	x	x	x

High-throughput results (PubChem BioAssay)
